Screening results as filed in PubChem.
PNC assembly inh = blocks assembly of the perinucleolar compartment. PC3M PTB-GFP, PNC prevalence imaging, 16 h; hits give low values. activity change (PNC), negative = inhibition, % at 10 µM. 140,000 compounds, 3.1% hits;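 active means readout at or below -70, meaning at least 70% loss of cells showing the perinucleolar compartment, a nuclear body marking cancer cells; inconclusive means readout between -30 and a set limit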
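Read-out is percentage of cells bearing a perinucleolar compartment, from automated 20x imaging of fixed, Hoechst-stained PC3M PTB-GFP cells. Cells were seeded 4 h, then exposed 16 h to compound (23 nl of library stock) in duplicate plates.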
12-hLO inh = inhibitors of human 12-lipoxygenase (ALOX12). P18054. purified 12-hLO, xylenol orange hydroperoxide absorbance. Potency, µM (doses to about 57.1 µM), usual class: inhibitors. 150,000 compounds, 0.12% hits; active means well fitted inhibition curve with a large enough effect; inconclusive means small, poorly fitted or top-dose-only effect; further: nearly all actives have a fitted effect of over 55% in size
Target sequence (P18054 whole entry, looked up): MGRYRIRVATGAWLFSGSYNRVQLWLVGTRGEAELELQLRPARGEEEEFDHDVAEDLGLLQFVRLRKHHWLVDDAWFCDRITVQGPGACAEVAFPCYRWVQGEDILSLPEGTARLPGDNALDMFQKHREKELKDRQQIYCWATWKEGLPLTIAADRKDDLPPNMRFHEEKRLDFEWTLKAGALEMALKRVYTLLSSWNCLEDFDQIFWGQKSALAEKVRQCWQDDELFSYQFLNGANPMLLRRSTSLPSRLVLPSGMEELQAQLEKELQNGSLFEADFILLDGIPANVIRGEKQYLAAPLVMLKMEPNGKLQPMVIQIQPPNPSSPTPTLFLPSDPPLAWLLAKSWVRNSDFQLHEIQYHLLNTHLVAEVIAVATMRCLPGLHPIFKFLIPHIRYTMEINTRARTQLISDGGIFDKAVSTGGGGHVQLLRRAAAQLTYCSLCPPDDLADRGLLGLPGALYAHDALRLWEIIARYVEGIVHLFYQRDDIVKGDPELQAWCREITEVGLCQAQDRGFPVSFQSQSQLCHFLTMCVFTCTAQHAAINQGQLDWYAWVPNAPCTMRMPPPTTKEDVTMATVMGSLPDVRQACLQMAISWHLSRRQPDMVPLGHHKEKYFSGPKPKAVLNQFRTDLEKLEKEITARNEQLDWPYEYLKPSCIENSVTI
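Hydroperoxide formation by human 12-lipoxygenase from 40 uM arachidonic acid was followed colorimetrically via ferric-xylenol orange complex, using the 573/405 nm absorbance ratio. Enzyme concentration was 150 nM, with 30 min reaction at room temperature.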
Lamin A splicing = changes lamin A minigene splicing in HeLa cells. Potency, µM (series often up to 46.1 µM), usual class: inhibitors. 200,000 compounds, 0.01% hits. HeLa LMNA splicing GFP/RFP minigene ratio, 48 h; active means well fitted inhibition curve with a large enough effect in the signal ratio, with a control signal flat, not every such curve was filed as active; inconclusive means small, poorly fitted or top-dose-only effect, or effect the other way, or a change in a side signal; the % refers to the signal ratio
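Read-out is the ratio of GFP to DsRed2 object intensity, acquired by 488 nm laser-scanning cytometry on HeLa lamin A-EGFP minigene reporter cells. Compound incubation 48 hrs at 37 °C in Opti-MEM with 2% FBS; DMSO 0.5% final.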
ALDH1A1 inh = ALDH1A1 (human) enzyme inhibition | 220,000 compounds, 7.3% hits | P00352 | Purified ALDH1A1, NADH fluorescence, propionaldehyde substrate | Potency, µM (titrated, usually from 75.3 µM), usual class: inhibitors
HPGD block = inhibitors of human 15-hydroxyprostaglandin dehydrogenase (HPGD); AID 894; 150,000 compounds, 4.3% hits; Potency, µM, actives largely listed as inhibitors; P15428; purified HPGD, NADH fluorescence kinetic, PGE2 substrate
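NADH formation kinetics: reaction with 30 uM PGE2 and 1 mM NAD+ (final), 20 nM enzyme, Tris-HCl pH 8 with Tween 20, after 15 min compound preincubation at room temperature. Fluorescence change, last versus first of five reads.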
Large screens that a line does not name were inactive. Only some compounds are listed: those with a hit (about 10% of all), similar ones and a draw of the others. Unless noted, the call rests on the fitted dose curve; in most records, active means well fitted inhibition curve with a large enough effect (not every such curve was filed as active); inconclusive means small, poorly fitted or top-dose-only effect, or another doubt; inactive means no such curve, though single readings can be large or run the other way.

C[C@H](CCC(=O)O)C1CC[C@H]2C3CC[C@@H]4C[C@H](O)CC[C@]4(C)C3C[C@H](O)[C@]12C (some centres not stated)	none (no result: PNC assembly inh, 12-hLO inh, Lamin A splicing, HPGD block)
CCn1c(SCC(=O)Nc2ccc(C)c(C)c2)nnc1-c1nonc1NC(C)=O	none (no result: PNC assembly inh, 12-hLO inh, ALDH1A1 inh, HPGD block)
CCC/C=N/NC(=O)c1[nH]c2c([N+](=O)[O-])cccc2c1C	PNC assembly inh -113, Lamin A splicing inconclusive, ALDH1A1 inh inconclusive
COC(=O)NC(c1cccc(C)c1)C(C(C)=O)C(=O)OC (configuration not stated)	none (no result: PNC assembly inh, 12-hLO inh, Lamin A splicing, HPGD block)
Cc1nc2sc3c(c2c(=O)[nH]1)CCC3	none
COc1cc(/C=N/NC2=NC(C)(C)Cc3ccccc32)cc(OC)c1OC	none (no result: PNC assembly inh, 12-hLO inh, Lamin A splicing, HPGD block)
COc1cccc(Cn2c(OCC3CCCO3)nc3c2c(=O)n(C)c(=O)n3C)c1 (configuration not stated)	ALDH1A1 inh 7.08µM
O=C1OC(N2CCN(C/C=C/c3ccccc3)CC2)c2ccccc21 (configuration not stated)	PNC assembly inh -85.8
Cc1cc(C)nc(N2N=C(C(C)(C)C)CC2=O)n1	ALDH1A1 inh 6.31µM
Cc1ccc(-n2ccn(CC(=O)c3ccc(F)cc3)c(=O)c2=O)cc1C	none (no result: PNC assembly inh, 12-hLO inh, ALDH1A1 inh, HPGD block)
Cc1ccc(OCCCCN2CCCC(C)C2)c([N+](=O)[O-])c1 (configuration not stated)	ALDH1A1 inh 32µM (no result: PNC assembly inh, 12-hLO inh, HPGD block)
COC(=O)c1c(-c2cccs2)csc1NC(=O)COc1ccc(C(C)C)cc1	none (no result: PNC assembly inh, 12-hLO inh, ALDH1A1 inh, HPGD block)
C/C(CCc1ccc2c(c1)OCO2)=N\N=C1\NC(=O)CC(C(=O)Nc2ccccc2F)S1 (configuration not stated)	none (no result: PNC assembly inh, 12-hLO inh, Lamin A splicing, HPGD block)
O=C(O)c1cccc(N2C(=O)/C(=C/c3ccc([N+](=O)[O-])cc3)C=C2c2ccccc2)c1	ALDH1A1 inh 25µM (no result: PNC assembly inh, 12-hLO inh, Lamin A splicing, HPGD block)
COc1cccc(C2=CC(c3ccc(N(C)C)cc3)n3ncnc3N2)c1 (configuration not stated)	PNC assembly inh inconclusive, ALDH1A1 inh 10µM
COc1ccc(NS(=O)(=O)c2cc(NC(=O)c3cccc(OCc4c(C)noc4C)c3)ccc2OC)cc1	none
Cc1ccc2ccc(S(=O)(=O)n3nc(C)cc3C)cc2c1	Lamin A splicing inconclusive, ALDH1A1 inh 0.89µM, HPGD block inconclusive
COc1cc2c(cc1OC)Cc1cc(OC)c(OC)cc1Cc1cc(OC)c(OC)cc1C2	none (no result: PNC assembly inh, Lamin A splicing)
C[C@]1(C(=O)NCC2CC2)C=C[C@@H](Cc2ccccc2)N1C(=O)c1ccccc1	none (no result: PNC assembly inh, Lamin A splicing)
CCOC(=O)c1c(C)nc2ccccc2c1C	PNC assembly inh inconclusive
Cc1ccc(Nc2nnns2)cc1	ALDH1A1 inh 2.5µM, HPGD block 22µM
COP(=O)(OC)c1nc(-c2ccccc2)oc1N1CCOCC1	ALDH1A1 inh inconclusive, HPGD block inconclusive
CCOC(=O)CSc1nc2ccccc2n2cnnc12	PNC assembly inh inconclusive, ALDH1A1 inh 17.8µM, HPGD block inconclusive
CC(C)C(=O)NC(=S)Nc1ccccc1C(=O)NC1CCCCC1	PNC assembly inh -113.8
COc1ccc2sc3ccccc3c(=O)c2c1	ALDH1A1 inh inconclusive
O=C(O)c1ccccc1/C=N/Nc1ccc(S(=O)(=O)N2CCCC2)cc1[N+](=O)[O-]	ALDH1A1 inh 13µM (no result: PNC assembly inh, 12-hLO inh, Lamin A splicing, HPGD block)
C[C@@H]1CC2C3CCC4=CC(=O)C=CC4(C)[C@@]3(F)[C@@H](O)CC2(C)[C@@]1(O)C(=O)CO (some centres not stated)	none (no result: PNC assembly inh, Lamin A splicing)
CCN(Cc1ccccc1)c1ccc(/C=N/N2CCOCC2)cc1	Lamin A splicing inconclusive, ALDH1A1 inh 2.2µM
COc1ccccc1CNC(=O)CSc1ccc(Br)cc1	HPGD block 28.2µM
CCNC(=O)COC(=O)C1CCC(=O)N(c2ccc(OC)cc2)C1c1ccc(OC)cc1 (configuration not stated)	ALDH1A1 inh 8.91µM
CCNC(=O)[C@H]1O[C@H](n2cnc3c(N)nc(NCCc4ccc(CCC(=O)O)cc4)nc32)[C@@H](O)[C@@H]1O	ALDH1A1 inh inconclusive (no result: PNC assembly inh, Lamin A splicing)
COc1ccc(C(C)=O)cc1CSc1nc2cc(C(=O)O)ccc2c(=O)n1Cc1ccccc1	PNC assembly inh inconclusive, ALDH1A1 inh 20µM, HPGD block inconclusive
CC(C)(C)NC(=O)CCC1COc2ccccc2O1 (configuration not stated)	none
N[C@H](Cc1ccc(O)c(O)c1)C(=O)O	ALDH1A1 inh inconclusive (no result: PNC assembly inh, 12-hLO inh)
CCC(CC)C(=O)c1c[nH]c(C(=O)N2CCN(c3ccc(OC)cc3)CC2)c1	none (no result: PNC assembly inh, 12-hLO inh, HPGD block)
CCCNC(=O)N1N=C(c2ccc(N)cc2)c2cc3c(cc2[C@H]1C)OCO3	ALDH1A1 inh inconclusive (no result: PNC assembly inh, Lamin A splicing)
Cc1ccc(Cn2ccnc2SCC(=O)Nc2ccc3c(c2)OCO3)cc1	none (no result: PNC assembly inh, 12-hLO inh, ALDH1A1 inh, HPGD block)
CC(C)CN1C(=O)C(=Nc2cccnc2)c2ccccc21	ALDH1A1 inh 1µM (no result: PNC assembly inh, 12-hLO inh, HPGD block)
